Assay results as given in the supplement of paper PMC11732987, “Enantioselective OTUD7B fragment discovery through chemoproteomics screening and high-throughput optimisation” (Communications Chemistry, 2025).

Key:
Experiment in all cases: log2 ratio of Biotin-Ahx-Ub-VS probe labelling (fragment/DMSO); higher = less target engagement (more negative = stronger competition), active = hit call of the paper (q ≤ 0.05, log2 ratio ≤ -1)
Details in all cases: compound concentration: 200 uM; treatment time: 3 h
USP34 = USP34 (UniProt Q70CQ2)
Sequence of USP34 (Q70CQ2 whole entry, the tested form may be a part): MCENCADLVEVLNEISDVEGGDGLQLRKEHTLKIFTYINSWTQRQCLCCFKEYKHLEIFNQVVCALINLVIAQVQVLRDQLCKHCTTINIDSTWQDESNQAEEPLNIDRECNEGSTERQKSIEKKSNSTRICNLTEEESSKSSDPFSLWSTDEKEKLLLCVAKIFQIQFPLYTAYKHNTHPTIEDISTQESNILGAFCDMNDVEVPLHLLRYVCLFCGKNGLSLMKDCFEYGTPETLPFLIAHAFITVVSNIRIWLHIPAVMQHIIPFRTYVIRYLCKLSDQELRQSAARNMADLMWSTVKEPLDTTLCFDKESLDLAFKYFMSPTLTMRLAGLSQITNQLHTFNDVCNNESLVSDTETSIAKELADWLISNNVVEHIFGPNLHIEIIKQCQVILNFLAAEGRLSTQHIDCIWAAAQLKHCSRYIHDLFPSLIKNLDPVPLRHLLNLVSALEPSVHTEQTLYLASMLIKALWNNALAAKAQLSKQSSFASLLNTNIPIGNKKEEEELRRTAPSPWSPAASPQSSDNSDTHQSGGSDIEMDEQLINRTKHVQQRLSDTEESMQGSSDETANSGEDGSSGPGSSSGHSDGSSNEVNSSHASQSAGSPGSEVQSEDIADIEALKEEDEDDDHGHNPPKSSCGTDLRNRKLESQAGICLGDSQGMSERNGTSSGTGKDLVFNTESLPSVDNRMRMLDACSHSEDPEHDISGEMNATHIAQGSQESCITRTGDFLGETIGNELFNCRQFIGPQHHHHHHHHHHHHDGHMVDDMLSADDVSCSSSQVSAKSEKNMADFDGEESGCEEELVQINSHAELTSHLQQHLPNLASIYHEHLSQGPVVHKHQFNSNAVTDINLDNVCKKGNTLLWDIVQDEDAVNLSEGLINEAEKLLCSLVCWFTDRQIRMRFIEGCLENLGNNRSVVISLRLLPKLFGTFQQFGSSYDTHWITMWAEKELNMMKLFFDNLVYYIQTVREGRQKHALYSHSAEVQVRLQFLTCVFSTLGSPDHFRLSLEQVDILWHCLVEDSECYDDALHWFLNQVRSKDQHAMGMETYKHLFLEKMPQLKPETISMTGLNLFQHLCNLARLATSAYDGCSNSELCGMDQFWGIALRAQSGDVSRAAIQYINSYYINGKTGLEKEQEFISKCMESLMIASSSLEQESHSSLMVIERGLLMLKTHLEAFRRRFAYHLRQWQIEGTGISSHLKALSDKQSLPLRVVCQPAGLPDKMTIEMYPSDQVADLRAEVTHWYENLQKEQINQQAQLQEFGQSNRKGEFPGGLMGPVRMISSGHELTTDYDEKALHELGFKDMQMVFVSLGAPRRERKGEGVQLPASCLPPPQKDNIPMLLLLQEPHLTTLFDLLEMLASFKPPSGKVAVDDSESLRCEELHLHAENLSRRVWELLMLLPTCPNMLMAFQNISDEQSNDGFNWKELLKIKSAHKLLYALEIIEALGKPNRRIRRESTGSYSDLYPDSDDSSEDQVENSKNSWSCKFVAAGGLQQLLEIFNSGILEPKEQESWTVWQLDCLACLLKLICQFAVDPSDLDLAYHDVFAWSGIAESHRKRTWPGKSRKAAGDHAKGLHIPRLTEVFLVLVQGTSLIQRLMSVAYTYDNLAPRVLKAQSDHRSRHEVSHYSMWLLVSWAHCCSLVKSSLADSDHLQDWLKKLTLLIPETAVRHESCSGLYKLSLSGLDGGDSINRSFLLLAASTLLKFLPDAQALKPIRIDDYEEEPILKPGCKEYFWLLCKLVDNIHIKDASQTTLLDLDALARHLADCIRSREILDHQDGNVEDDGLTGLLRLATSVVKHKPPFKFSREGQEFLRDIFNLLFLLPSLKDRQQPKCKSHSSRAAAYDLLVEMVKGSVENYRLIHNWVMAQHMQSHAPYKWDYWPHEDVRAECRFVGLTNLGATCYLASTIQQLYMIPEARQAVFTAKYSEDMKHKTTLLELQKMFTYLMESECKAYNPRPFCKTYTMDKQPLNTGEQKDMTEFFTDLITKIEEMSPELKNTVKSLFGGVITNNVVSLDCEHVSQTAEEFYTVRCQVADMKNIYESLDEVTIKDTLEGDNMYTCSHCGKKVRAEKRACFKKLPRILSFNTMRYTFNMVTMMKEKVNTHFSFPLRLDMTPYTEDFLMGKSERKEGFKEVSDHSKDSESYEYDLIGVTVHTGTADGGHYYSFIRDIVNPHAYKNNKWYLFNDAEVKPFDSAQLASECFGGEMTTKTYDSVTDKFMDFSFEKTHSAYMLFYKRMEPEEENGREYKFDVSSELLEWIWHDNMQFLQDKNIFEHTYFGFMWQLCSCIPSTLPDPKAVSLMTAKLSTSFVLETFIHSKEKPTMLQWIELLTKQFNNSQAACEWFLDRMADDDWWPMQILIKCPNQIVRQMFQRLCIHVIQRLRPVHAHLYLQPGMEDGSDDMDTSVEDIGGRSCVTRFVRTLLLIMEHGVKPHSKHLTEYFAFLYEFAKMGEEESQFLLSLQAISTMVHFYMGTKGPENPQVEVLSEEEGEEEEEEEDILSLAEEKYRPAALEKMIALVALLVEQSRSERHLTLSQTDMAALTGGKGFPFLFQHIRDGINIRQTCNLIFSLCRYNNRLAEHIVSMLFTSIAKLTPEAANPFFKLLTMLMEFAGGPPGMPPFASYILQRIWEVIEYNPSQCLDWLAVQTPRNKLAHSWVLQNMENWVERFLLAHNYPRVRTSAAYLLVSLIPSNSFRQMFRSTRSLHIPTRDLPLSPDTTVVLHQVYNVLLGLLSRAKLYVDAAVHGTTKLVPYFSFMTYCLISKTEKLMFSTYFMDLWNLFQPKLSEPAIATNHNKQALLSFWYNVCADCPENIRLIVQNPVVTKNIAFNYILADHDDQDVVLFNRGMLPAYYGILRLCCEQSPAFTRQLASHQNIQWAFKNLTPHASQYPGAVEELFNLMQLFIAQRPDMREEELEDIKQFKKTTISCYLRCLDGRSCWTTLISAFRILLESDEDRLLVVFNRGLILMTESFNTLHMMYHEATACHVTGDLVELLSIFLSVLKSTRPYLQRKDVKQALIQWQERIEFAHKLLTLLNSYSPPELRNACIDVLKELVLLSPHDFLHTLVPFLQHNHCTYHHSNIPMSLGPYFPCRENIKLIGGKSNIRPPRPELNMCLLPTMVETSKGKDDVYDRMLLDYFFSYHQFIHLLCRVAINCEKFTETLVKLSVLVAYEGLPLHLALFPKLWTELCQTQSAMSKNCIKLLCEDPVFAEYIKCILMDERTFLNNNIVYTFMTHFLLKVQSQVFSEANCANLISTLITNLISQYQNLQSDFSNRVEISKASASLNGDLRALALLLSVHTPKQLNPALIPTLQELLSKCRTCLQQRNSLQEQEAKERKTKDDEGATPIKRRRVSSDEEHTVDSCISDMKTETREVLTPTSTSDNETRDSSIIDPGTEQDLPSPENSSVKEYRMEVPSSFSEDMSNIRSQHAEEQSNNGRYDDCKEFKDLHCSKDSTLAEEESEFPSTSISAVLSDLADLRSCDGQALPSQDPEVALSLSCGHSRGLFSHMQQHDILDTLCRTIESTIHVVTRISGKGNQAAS
Method in brief: (§1)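 Average log2 ratios of fragment over vehicle were obtained by unpaired t-test from global-median-normalised Spectronaut label-free quantities. Proteins with ≥2 unique peptides were included. HEK293T lysate (495 µg per sample) was treated in triplicate with fragment at 200 µM or vehicle for 3 h, then with Biotin-Ahx-Ub-VS at 0.5 µM final for 1 h, and labelled DUBs were NeutrAvidin-enriched and run by diaPASEF LC-MS/MS.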

USP36 = target: T1, USP36 (UniProt Q9P275)
T1 sequence (whole entry): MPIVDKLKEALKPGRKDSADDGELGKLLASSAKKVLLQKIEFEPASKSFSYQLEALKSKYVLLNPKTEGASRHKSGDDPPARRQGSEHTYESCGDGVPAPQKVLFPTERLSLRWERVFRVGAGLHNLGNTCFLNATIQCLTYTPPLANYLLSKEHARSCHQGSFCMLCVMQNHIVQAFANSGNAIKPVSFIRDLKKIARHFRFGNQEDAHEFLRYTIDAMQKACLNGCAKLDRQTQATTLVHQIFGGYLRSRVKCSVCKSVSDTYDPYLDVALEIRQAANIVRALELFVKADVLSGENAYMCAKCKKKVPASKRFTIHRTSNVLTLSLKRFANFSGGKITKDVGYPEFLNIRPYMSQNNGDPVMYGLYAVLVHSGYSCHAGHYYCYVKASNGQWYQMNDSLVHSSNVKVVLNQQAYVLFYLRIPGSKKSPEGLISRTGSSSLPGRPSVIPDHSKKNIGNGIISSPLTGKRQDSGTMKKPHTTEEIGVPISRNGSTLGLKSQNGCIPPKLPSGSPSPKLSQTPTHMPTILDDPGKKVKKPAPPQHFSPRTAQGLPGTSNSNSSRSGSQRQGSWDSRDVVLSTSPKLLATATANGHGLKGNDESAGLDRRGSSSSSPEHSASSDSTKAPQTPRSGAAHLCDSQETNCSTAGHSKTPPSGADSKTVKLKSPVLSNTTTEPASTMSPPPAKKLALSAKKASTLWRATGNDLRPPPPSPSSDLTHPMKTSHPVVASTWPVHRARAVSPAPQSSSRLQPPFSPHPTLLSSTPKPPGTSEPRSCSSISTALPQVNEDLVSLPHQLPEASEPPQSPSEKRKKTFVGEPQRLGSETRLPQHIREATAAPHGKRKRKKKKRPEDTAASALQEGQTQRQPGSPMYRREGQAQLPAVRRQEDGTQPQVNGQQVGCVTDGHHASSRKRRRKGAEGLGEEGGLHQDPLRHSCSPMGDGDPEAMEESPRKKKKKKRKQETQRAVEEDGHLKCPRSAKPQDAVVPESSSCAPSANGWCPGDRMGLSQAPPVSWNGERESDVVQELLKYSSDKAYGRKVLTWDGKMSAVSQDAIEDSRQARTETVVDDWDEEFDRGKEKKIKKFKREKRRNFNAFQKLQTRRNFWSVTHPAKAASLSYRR
Method in brief: as §1

USP38 = target: T2, USP38 (UniProt Q8NB14)
T2 sequence (whole entry): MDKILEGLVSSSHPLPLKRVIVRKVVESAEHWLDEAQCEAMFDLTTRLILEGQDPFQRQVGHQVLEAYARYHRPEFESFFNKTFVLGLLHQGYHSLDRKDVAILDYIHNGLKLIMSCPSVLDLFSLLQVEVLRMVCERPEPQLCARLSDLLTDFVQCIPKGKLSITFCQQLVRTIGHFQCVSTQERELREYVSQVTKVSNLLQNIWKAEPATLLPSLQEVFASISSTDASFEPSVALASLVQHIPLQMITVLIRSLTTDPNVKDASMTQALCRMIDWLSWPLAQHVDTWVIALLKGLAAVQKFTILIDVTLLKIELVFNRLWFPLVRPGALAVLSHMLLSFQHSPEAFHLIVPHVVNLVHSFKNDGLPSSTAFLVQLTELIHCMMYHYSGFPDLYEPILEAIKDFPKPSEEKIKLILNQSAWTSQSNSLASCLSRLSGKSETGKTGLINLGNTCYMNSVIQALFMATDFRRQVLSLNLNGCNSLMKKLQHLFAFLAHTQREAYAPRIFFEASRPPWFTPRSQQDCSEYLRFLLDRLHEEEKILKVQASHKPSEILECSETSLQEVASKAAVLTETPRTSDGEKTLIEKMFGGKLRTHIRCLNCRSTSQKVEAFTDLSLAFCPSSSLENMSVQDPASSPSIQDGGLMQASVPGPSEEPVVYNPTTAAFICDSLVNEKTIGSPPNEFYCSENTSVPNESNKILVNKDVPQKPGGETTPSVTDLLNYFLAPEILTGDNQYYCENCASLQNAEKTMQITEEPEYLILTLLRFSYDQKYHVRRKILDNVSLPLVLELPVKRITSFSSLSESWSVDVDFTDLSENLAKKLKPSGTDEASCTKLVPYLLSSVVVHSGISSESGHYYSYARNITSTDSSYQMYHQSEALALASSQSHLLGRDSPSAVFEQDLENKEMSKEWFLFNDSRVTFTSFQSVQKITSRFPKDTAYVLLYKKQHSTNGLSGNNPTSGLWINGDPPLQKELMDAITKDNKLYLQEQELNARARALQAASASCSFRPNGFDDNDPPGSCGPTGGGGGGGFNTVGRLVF
Method in brief: as §1

USP39 = target: T3, USP39 (UniProt Q53GS9)
T3 sequence (whole entry): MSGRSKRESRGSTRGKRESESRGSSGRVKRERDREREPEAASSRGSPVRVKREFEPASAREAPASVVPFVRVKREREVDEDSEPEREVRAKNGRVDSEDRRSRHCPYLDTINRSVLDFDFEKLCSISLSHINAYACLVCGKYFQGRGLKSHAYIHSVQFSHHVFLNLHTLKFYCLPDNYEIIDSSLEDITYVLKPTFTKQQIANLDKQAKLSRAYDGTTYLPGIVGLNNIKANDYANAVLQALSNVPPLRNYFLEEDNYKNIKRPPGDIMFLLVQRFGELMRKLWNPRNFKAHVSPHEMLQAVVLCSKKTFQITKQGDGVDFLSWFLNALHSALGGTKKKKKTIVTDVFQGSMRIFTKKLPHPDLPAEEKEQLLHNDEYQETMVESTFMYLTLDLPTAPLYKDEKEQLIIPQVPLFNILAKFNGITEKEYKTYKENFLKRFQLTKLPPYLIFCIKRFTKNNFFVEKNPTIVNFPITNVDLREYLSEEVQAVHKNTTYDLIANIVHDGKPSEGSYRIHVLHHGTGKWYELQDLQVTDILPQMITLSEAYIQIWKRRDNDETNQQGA
Method in brief: as §1

USP4 = target: T4, USP4 (UniProt Q13107)
T4 sequence (whole entry): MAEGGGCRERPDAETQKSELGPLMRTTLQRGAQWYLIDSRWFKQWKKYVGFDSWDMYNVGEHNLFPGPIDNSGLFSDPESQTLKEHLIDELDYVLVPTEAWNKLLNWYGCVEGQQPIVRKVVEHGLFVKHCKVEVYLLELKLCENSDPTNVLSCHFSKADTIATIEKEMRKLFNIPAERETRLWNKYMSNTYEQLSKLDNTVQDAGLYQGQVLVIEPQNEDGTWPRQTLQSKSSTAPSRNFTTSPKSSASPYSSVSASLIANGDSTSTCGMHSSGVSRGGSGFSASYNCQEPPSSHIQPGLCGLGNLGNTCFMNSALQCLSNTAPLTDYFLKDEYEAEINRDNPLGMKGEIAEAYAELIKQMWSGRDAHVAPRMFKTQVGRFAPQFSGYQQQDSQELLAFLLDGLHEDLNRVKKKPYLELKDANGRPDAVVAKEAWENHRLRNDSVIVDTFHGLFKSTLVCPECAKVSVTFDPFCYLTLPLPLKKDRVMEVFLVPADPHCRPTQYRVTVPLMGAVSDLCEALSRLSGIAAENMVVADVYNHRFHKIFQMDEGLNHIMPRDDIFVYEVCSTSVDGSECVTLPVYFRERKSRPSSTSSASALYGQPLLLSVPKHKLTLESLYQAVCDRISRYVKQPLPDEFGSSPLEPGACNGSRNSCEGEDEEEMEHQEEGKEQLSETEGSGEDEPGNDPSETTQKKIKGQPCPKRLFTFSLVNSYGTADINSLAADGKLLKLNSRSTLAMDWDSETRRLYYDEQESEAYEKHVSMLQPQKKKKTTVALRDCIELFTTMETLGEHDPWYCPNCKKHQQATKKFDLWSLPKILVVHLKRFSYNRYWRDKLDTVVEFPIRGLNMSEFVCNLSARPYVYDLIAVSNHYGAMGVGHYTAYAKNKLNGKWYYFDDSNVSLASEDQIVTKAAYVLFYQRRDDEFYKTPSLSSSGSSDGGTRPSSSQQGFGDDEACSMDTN
Method in brief: as §1

Measured: log2 ratio of Biotin-Ahx-Ub-VS probe labelling

Cc1nnc(C(NC(=O)CCl)c2ccccc2)n1C (stereo not given)
inactive: USP34 0.334 | USP36 0.114 | USP38 0.538 | USP39 0.132 | USP4 0.55
